Screening data from PubChem.
In the library only some 20% were active in any assay of this set; here they are far more common.
Shiga toxin inh – inhibitors of Shiga toxin in Vero cells; Vero cells, Shiga toxin protein synthesis inhibition reporter; inhibition, % at 38.7 µM; 9.2% of 290,000 active; AID 2315; in the data active means inhibition mostly above about 28%, no sharp cut-off; inactive means mostly below about 43%; further: 0% is about no effect
Pf growth 48h – inhibits P. falciparum growth in the first generation, 48 h. 5.9% of 310,000 active. P. falciparum luciferase growth in erythrocytes, 48 h. Potency, µM (doses to about 28.7 µM), for the others: at the highest dose activity change, negative = inhibition, usual class: inhibitors; further: potency means the concentration at half of the fitted maximal effect; on the % scale 0 is the no-effect control and ±100 the full control effect
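Read-out is firefly luciferase luminescence from an integrated reporter in P. falciparum, so falling signal marks reduced parasite growth. Infected erythrocytes were at 2% hematocrit and 0.1% parasitemia (final) in Albumax-supplemented RPMI 1640.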
Pf growth 96h – P. falciparum growth inhibition at 96 hour, primary screen for plastid delayed-death inhibitors; 6.9% of 320,000 active; Potency, µM (doses to about 28.7 µM), for the others: at the highest dose activity change, negative = inhibition, actives largely listed as inhibitors; P. falciparum luciferase reporter growth, 96 h; further: potency means the concentration at half of the fitted maximal effect; on the % scale 0 is the no-effect control and ±100 the full control effect
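96 h incubation, 37 C, 5% CO2, of luciferase-reporter P. falciparum-infected RBCs (2% hematocrit, 0.05% parasitemia final) with test compounds; endpoint luminescence.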
HCMV antiviral – inhibitors of human cytomegalovirus | activity change, negative = inhibition, % at 57.5 µM | 4.5% of 410,000 active | HFF cells, HCMV-luciferase reporter, 72 h; stronger effect = lower value; in the data active means activity change below about -60%; inconclusive means no clear call, values can overlap the other calls; inactive means above about -39%; further: on the % scale 0 is the no-effect control and ±100 the full control effect
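Two-dose cell screen: HFF monolayers treated with compounds and infected with luciferase-expressing HCMV at 1 PFU/cell, 72 h at 37C, then lysed for luciferase measurement.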
CHX counter – counter-screen for Shiga toxin inhibitors: cycloheximide protein synthesis inhibition; cell reporter, cycloheximide protein synthesis inhibition counterscreen; max response, %; 12% of 300,000 active; in the data active means max response mostly above about 13%, no sharp cut-off; inactive means mostly below about 14%; further: read at 38.3 µM for the half of the compounds with a filed dose; 0% is about no effect
An asterisk follows results filed as active. Unless noted, the call rests on the fitted dose curve; in most records, active means well fitted inhibition curve with a large enough effect; inconclusive means small, poorly fitted or top-dose-only effect, or another doubt; inactive means no such curve, though single readings can be large or run the other way.

COc1ccccc1C(=O)Nc1ccnn1C1CCN(Cc2cnn(C)c2C)CC1 was read as Shiga toxin inh -6, Pf growth 48h -5%, Pf growth 96h 6.6µM*, HCMV antiviral 12 and CHX counter -3.
For FC(F)(F)Oc1ccc(Nc2cc3[nH]c(-c4ccccc4)cc3cn2)cc1 the results were HCMV antiviral -34.
For O=C(COc1c(F)c(F)c(C(F)(F)F)c(F)c1F)Nc1ccc(N2CCOCC2)c(Cl)c1 the results were Shiga toxin inh -13, Pf growth 48h inconclusive, Pf growth 96h inconclusive, HCMV antiviral 9 and CHX counter -2.
COc1ccc(OCc2cc(C(=O)N3CCOCC3)no2)c(Cl)c1 was read as Shiga toxin inh 91*, Pf growth 48h 195%, Pf growth 96h 54%, HCMV antiviral 0 and CHX counter 43*.
Cc1ccc(S(=O)(=O)N2CCCCC2)cc1C(=O)N(CCc1ccccc1)Cc1ccccc1 was read as Pf growth 48h 13µM*, Pf growth 96h 9.3µM* and HCMV antiviral inconclusive.
Screening N=c1c(S(=O)(=O)c2ccccc2)cc2c(=O)n3ccccc3nc2n1Cc1ccco1 returned Shiga toxin inh -1, HCMV antiviral -34 and CHX counter -3.
COc1ccccc1NC(=O)c1ccc(NC(=O)C2CC2C)cc1 (centres undefined) was read as HCMV antiviral -12.
CCOC(=O)c1c(NC(=O)c2ccc(N3C(=O)[C@@H]4[C@H](C3=O)[C@H]3C=C[C@@H]4C3)cc2)sc2c1CC(C)CC2 (some centres undefined) was read as Shiga toxin inh -6, Pf growth 48h -3%, Pf growth 96h 55%, HCMV antiviral -29 and CHX counter -3.
For CCOC(=O)c1c(-c2ccsc2)csc1N the results were Shiga toxin inh 13, Pf growth 48h 2.9µM*, Pf growth 96h -4%, HCMV antiviral -24 and CHX counter 5.
COc1ccc(/C=C(/C(=O)Nc2ccccc2C(=O)N2CCCC2)c2ccccc2)cc1 was read as Shiga toxin inh -5, Pf growth 48h 6.6µM*, Pf growth 96h inconclusive, HCMV antiviral -18 and CHX counter 1.
For COc1ccccc1-c1cn[nH]c1-c1ccc(OCc2ccccc2)cc1O the results were Shiga toxin inh -9, Pf growth 48h 6.6µM*, Pf growth 96h 3.7µM*, HCMV antiviral -25 and CHX counter -3.
`Cc1ccc(/C=N/NC(=O)Cc2cccs2)o1` gave Shiga toxin inh 23, Pf growth 48h 36%, Pf growth 96h 4%, HCMV antiviral -74* and CHX counter 8.
For COc1cc(NC(=O)Nc2cccc(-c3noc(C)n3)c2)cc(OC)c1OC the results were HCMV antiviral -77*.
Screening O=C1CSC(c2ccccc2)N1Cc1ccccn1 (centres undefined) returned Shiga toxin inh -3, Pf growth 48h -2%, Pf growth 96h 7%, HCMV antiviral -23 and CHX counter 2.
For CCOc1cccc2sc(NC(=O)c3ccc(S(=O)(=O)N4CCCc5ccccc54)cc3)nc12 the results were HCMV antiviral -34.
Nc1n[nH]c(N)c1N=Nc1ccc2c(c1)OCO2 was read as Shiga toxin inh 97*, Pf growth 48h 27%, Pf growth 96h 35%, HCMV antiviral -8 and CHX counter 36*.
Screening CCc1ccc(CNC(=O)c2nn(-c3ccc(C)cc3)c(=O)c3c2c2ccccc2n3C)cc1 returned HCMV antiviral 23.
Cc1csc(SCC(=O)Nc2ccc(Cl)cn2)n1 was read as Shiga toxin inh 24, Pf growth 48h -9%, Pf growth 96h -26%, HCMV antiviral 13 and CHX counter 10.
Screening O=C1NC(c2ccccc2)=N/C1=C/c1ccco1 returned Shiga toxin inh 72*, Pf growth 48h 35%, Pf growth 96h inconclusive, HCMV antiviral -16 and CHX counter 39*.
O=C1CC(c2ccccc2Oc2cccc(Cl)c2)C(n2cncn2)C(=O)C1C1NCCc2ccccc21 (centres undefined) was read as Shiga toxin inh 12, Pf growth 48h 0%, Pf growth 96h -14%, HCMV antiviral inconclusive and CHX counter 6.
